Experimental data reported in the supplement of paper PMC11732987, “Enantioselective OTUD7B fragment discovery through chemoproteomics screening and high-throughput optimisation” (Communications Chemistry, 2025).

Key:
Assay in all cases: log2 ratio of Biotin-Ahx-Ub-VS probe labelling (fragment/DMSO); higher = less target engagement (more negative = stronger competition), active = hit call of the paper (q ≤ 0.05, log2 ratio ≤ -1)
Details in all cases: compound concentration: 200 uM; treatment time: 3 h
USP42 = molecular target: T1, USP42 (UniProt Q9H9J4)
T1 sequence (whole entry): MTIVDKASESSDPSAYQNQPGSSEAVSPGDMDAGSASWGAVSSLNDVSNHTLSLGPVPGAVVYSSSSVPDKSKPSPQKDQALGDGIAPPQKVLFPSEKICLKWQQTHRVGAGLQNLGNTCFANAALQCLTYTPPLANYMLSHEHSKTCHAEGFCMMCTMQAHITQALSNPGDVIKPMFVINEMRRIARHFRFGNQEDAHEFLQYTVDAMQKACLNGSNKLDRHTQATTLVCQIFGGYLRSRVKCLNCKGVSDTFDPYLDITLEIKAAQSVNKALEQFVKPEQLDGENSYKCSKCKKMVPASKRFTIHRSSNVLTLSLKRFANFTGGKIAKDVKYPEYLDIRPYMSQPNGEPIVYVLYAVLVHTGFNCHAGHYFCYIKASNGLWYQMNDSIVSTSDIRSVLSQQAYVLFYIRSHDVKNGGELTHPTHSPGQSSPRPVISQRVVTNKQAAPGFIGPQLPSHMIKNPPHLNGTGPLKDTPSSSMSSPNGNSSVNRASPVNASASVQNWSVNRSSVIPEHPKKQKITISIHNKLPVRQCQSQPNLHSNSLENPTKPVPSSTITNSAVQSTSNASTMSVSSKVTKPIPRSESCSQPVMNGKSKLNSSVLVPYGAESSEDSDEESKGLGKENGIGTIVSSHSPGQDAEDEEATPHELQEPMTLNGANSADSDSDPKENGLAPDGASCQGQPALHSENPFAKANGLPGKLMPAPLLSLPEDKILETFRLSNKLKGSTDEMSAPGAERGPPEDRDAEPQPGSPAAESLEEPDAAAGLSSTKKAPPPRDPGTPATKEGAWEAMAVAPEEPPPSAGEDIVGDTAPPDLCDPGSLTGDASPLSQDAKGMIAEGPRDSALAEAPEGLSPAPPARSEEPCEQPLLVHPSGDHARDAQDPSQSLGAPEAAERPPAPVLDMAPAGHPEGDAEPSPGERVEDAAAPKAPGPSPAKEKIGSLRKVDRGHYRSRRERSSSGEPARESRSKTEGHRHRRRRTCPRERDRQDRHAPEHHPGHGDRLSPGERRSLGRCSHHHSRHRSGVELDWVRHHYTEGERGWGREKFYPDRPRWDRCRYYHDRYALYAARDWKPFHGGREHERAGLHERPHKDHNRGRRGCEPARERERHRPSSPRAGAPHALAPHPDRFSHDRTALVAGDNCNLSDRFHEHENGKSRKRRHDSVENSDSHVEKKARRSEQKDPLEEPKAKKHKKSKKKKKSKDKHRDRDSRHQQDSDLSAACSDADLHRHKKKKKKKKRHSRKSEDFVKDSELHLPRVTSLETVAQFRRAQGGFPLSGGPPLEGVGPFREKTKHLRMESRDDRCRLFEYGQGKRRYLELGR
Method in brief: (§1)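 HEK293T lysate, 495 µg per sample in Tris/CHAPS/IGEPAL buffer with protease inhibitors, was treated in triplicate with fragment at 200 µM or vehicle for 3 h and then with Biotin-Ahx-Ub-VS at 0.5 µM final for 1 h. Labelled DUBs were NeutrAvidin-enriched, digested with LysC and trypsin, and run by diaPASEF LC-MS/MS. Spectronaut label-free quantities were global-median-normalised, and values are average log2 fragment/vehicle ratios by unpaired t-test on proteins with ≥2 unique peptides.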

USP46 = USP46 (UniProt P62068)
USP46, sequence (P62068 whole entry): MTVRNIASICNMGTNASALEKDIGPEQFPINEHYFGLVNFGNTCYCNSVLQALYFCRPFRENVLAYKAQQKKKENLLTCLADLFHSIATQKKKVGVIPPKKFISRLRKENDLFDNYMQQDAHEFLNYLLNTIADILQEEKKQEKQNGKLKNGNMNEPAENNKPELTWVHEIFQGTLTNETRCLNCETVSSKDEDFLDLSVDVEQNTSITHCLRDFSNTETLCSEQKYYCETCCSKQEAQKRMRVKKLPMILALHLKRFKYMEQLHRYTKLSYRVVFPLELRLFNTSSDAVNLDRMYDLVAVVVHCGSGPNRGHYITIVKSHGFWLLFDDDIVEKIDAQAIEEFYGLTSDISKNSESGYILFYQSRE
Method in brief: as §1

USP47 = molecular target: T2, USP47 (UniProt Q96K76)
T2 sequence (whole entry): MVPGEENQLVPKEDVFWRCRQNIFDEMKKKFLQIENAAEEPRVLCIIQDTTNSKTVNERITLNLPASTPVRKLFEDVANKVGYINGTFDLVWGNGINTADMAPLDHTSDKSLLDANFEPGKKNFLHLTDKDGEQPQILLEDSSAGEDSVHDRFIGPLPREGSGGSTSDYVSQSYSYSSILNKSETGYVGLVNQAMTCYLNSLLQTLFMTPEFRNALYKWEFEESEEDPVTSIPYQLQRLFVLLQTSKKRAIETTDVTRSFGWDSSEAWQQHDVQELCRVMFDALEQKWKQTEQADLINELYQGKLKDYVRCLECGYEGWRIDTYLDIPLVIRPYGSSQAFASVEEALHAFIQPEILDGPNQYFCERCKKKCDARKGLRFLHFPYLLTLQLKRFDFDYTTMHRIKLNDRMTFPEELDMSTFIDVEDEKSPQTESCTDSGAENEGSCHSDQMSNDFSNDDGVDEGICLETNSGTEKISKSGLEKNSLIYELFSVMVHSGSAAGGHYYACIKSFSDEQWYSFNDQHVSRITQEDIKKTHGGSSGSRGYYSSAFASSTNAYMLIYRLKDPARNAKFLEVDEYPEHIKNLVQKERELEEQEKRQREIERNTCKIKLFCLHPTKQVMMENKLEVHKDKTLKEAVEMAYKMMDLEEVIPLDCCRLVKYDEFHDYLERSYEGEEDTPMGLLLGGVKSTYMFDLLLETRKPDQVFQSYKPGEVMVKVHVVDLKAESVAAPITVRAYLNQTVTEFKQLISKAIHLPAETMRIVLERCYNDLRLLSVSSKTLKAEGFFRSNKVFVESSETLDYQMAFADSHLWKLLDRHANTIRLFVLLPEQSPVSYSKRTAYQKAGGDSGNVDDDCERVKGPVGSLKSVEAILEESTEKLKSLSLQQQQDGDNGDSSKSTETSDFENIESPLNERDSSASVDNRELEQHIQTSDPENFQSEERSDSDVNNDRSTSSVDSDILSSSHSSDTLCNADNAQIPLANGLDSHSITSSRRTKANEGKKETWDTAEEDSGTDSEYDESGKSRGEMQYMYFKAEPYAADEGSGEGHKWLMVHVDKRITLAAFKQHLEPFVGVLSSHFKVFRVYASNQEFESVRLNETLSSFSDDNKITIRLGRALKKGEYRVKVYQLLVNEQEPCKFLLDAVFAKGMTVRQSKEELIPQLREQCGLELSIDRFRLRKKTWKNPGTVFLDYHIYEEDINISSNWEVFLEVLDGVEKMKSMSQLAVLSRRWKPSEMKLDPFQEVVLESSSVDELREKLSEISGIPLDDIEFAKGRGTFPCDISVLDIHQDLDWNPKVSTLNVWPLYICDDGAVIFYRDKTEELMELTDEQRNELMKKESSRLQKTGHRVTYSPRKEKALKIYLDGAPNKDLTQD
Method in brief: as §1

USP48 = molecular target: T3, USP48 (UniProt Q86UV5)
T3 sequence (whole entry): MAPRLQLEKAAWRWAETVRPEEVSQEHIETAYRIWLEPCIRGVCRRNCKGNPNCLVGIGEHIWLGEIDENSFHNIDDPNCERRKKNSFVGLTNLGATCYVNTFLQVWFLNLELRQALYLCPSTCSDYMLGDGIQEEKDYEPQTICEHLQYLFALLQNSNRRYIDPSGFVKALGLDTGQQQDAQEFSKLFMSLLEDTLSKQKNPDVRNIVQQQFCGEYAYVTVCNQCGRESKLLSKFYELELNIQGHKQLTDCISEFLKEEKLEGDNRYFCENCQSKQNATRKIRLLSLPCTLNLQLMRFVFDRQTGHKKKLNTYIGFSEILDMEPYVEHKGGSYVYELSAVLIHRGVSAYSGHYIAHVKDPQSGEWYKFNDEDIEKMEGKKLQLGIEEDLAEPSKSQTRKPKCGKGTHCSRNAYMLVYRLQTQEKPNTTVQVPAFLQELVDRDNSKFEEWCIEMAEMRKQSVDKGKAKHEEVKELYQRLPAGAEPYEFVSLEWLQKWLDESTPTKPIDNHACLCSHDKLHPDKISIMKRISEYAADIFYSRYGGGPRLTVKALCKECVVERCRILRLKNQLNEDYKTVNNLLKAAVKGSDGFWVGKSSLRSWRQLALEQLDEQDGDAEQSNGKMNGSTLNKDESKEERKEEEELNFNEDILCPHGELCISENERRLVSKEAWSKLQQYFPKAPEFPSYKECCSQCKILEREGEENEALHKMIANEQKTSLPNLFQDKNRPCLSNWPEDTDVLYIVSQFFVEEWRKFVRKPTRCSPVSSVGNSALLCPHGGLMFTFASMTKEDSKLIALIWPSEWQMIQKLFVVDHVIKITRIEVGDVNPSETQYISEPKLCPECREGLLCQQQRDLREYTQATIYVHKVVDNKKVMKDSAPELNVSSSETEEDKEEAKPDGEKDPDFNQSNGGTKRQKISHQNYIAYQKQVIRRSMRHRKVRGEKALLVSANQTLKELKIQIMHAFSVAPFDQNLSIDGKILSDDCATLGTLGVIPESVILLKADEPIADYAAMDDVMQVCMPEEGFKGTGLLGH
Method in brief: as §1

USP5 = molecular target: T4, USP5 (UniProt P45974)
T4 sequence (whole entry): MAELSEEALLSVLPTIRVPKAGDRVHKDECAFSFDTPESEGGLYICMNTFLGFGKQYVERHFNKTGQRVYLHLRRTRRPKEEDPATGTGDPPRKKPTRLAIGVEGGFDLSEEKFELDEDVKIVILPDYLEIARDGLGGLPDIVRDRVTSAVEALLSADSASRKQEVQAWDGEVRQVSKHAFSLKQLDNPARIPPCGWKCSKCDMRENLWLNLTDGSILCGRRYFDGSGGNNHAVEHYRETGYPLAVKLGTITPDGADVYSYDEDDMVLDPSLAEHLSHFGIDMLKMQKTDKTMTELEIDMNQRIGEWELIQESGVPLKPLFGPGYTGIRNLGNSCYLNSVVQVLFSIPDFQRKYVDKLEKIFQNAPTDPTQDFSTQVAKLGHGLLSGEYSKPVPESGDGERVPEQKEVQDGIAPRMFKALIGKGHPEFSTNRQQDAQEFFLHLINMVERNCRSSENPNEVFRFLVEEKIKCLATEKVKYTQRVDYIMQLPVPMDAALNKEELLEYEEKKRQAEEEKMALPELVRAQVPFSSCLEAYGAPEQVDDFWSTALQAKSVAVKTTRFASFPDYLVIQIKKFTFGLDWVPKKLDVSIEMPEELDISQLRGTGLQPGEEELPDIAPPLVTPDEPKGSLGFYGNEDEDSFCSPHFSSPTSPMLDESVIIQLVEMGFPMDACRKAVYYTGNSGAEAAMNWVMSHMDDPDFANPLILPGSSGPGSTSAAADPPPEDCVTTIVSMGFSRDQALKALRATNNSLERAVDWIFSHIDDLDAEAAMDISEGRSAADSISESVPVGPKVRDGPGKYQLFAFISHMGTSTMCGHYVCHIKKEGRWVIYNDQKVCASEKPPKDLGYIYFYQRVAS
Method in brief: as §1

USP54 = USP54 (UniProt Q70EL1)
USP54, sequence (Q70EL1 whole entry): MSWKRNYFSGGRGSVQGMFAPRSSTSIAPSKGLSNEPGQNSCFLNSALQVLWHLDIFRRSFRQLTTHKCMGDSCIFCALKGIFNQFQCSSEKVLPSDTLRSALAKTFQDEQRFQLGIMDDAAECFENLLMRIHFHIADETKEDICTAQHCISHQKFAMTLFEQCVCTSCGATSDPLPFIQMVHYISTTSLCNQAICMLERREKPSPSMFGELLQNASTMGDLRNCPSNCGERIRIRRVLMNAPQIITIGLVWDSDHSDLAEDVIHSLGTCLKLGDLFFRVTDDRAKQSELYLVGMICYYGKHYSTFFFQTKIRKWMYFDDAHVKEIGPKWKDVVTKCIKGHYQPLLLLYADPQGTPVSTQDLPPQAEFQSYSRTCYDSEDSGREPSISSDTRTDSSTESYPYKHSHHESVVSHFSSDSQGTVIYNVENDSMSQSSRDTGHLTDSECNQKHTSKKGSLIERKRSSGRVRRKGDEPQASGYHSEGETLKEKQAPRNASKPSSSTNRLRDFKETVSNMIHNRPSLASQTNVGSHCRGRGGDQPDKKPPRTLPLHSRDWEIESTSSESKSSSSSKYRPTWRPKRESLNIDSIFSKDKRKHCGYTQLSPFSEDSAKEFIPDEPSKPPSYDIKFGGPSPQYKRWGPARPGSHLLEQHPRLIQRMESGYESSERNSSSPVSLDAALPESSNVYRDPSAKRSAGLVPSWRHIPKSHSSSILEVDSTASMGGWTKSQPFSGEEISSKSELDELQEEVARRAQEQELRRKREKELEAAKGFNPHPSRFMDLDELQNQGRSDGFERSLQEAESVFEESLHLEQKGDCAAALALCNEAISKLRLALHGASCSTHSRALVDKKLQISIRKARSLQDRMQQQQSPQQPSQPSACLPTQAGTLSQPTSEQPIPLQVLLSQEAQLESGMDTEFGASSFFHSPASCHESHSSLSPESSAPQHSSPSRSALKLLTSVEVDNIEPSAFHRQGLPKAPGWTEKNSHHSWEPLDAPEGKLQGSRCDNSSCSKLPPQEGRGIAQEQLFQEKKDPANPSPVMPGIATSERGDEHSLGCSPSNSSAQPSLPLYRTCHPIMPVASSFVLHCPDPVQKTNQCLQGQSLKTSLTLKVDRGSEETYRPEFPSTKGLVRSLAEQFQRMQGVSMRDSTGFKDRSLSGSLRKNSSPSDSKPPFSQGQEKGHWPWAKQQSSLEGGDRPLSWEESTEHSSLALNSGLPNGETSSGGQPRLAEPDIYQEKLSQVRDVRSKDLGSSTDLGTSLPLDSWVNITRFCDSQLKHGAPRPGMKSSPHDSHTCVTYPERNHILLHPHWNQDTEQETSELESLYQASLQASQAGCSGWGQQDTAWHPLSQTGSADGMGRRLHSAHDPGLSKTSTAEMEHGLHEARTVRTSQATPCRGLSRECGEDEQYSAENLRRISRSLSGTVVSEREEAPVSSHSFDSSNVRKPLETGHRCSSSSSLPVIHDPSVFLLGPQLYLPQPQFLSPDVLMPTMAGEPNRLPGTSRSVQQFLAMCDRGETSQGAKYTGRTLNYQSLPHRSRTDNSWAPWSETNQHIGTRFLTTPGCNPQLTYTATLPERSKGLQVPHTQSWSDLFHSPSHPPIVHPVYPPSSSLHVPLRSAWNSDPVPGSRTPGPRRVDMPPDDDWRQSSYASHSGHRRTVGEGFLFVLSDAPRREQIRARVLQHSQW
Method in brief: as §1

USP7 = USP7 (UniProt Q93009)
USP7, sequence (Q93009 whole entry, looked up): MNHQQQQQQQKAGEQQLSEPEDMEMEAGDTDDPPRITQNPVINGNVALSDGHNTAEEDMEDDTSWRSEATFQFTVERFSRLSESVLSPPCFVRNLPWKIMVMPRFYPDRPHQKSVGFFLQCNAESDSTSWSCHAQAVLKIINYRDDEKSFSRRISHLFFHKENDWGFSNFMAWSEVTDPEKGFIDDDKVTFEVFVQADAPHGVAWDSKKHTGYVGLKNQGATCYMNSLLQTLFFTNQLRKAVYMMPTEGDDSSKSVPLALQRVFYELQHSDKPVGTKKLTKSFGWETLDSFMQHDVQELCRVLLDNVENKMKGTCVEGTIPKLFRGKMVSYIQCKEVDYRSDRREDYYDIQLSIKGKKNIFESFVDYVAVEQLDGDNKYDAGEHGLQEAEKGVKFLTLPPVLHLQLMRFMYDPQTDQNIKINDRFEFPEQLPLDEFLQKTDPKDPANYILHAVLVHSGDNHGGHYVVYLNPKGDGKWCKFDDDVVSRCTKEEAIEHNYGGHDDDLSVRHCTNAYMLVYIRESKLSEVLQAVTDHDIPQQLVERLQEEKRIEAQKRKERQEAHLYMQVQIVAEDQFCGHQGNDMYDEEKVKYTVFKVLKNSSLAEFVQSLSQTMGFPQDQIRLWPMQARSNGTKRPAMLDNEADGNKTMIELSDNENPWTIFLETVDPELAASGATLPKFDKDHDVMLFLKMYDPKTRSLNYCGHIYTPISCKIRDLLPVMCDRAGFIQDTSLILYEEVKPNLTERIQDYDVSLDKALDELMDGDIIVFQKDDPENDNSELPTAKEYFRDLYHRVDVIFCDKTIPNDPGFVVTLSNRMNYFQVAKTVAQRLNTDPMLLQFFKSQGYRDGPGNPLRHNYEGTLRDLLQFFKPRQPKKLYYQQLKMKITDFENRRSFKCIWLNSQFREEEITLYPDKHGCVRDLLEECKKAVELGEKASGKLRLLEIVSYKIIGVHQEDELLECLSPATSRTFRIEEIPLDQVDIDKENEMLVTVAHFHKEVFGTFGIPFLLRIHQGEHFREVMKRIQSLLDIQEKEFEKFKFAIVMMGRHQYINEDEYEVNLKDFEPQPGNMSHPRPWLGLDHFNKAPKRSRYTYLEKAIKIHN
Method in brief: as §1

USP8 = molecular target: T5, USP8 (UniProt P40818)
T5 sequence (whole entry): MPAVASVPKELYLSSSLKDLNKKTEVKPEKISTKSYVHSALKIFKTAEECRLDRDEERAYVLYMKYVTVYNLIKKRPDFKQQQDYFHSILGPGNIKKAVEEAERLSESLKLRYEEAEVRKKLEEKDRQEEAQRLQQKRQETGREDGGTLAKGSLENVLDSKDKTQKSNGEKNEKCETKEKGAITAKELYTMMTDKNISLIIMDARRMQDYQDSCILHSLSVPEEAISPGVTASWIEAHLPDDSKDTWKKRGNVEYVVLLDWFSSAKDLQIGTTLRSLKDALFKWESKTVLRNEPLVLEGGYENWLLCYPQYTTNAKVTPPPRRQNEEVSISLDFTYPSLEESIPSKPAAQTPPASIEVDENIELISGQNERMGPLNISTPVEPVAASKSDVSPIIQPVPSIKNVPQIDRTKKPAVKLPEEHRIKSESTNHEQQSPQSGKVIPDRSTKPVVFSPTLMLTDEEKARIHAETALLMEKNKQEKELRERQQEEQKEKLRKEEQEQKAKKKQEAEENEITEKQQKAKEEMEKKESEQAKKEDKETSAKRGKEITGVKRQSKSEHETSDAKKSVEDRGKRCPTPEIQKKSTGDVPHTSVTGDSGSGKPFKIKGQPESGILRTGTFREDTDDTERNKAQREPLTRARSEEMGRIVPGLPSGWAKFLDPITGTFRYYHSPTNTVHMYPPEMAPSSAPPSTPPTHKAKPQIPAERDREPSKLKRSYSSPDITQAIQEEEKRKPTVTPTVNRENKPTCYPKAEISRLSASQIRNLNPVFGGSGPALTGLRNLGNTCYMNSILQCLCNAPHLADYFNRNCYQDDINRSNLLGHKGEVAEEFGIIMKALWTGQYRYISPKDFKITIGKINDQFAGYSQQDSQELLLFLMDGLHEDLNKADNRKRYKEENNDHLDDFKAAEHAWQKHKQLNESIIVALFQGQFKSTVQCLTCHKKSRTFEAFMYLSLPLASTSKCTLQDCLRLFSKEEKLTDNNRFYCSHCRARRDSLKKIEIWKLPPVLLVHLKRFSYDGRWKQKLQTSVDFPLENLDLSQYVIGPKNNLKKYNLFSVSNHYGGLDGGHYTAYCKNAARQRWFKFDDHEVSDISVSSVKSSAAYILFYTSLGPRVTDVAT
Method in brief: as §1

Measured: log2 ratio of Biotin-Ahx-Ub-VS probe labelling

O=C(CCl)N1CCCCC12CCOCC2
inactive: USP42 -0.368 | USP46 -0.278 | USP47 -0.146 | USP48 -0.525 | USP5 -0.258 | USP54 0.442 | USP7 -0.511 | USP8 -0.237
